These results are taken from PubChem BioAssay (NCATS).

Where “and” joins values, the source holds several entries; their conditions need not be identical. Equal values may be shown once. Results filed as inconclusive are left out. Calls of active or inactive are those of the source. Unless noted, calls come from the whole dose curve; as a rule, active = well fitted curve in the direction sought with a large enough effect; inconclusive = small, poorly fitted or top-dose-only effect, or another doubt; inactive = no such curve, though single readings can be large; an effect the other way counts as inactive or inconclusive.

One assay in a line: qHTS Assay for Identifying Gametocytocidal Compounds (AID 743244).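 For max response: % is set by controls: 0 for no effect and ±100 for the full control effect; actives lower the fluorescent signal which means gametocytes are killed.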 Note: potency is the fitted concentration of half-maximal effect. To be noted: P. falciparum 3D7 stage III-V gametocytes, alamarBlue, 72 h; max response: stronger effect = lower value. Summed up: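 Fluorescence at Ex 525/Em 598 nm, recorded 24 h after alamarBlue addition, reports residual metabolic activity of 3D7 gametocytes (stages III–V) following 72 h compound exposure at 37 °C, 5% CO2.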
On the technique in general: In qHTS, concentration-response curves come from the screen itself.
In the case of `NC(CCCP(=O)(O)O)C(=O)O` (stereo not drawn), the max response is 8.77% (inactive).

With `Nc1ccc(C(=O)O)c(O)c1`, the max response was 1.29% (inactive).

For the molecule `C=C[C@@H]1CN2CC[C@@H]1C[C@H]2[C@H](O)c1ccnc2ccc(OC)cc12`, the Potency was 296 nM (active).

In the case of `CC[C@@H](C)[C@H]1O[C@]2(CC[C@H]1C)C[C@@H]1C[C@@H](CC=C(C)[C@@H](O[C@H]3C[C@H](OC)[C@@H](O[C@H]4C[C@H](OC)[C@@H](O)[C@H](C)O4)[C@H](C)O3)[C@@H](C)C=CC=C3CO[C@@H]4[C@H](O)C(C)=C[C@@H](C(=O)O1)[C@]34O)O2`, the Potency is 2640 nM (active).

A short description of the next assay: qHTS assay for cell viability of HEK293 cells (AID 743288). Note: % is set by controls: 0 for no effect and ±100 for the full control effect; nearly all actives have a fitted effect of over 50% in size. Particulars: ATP luminescence (CellTiter-Glo), 18 h; max response: stronger effect = lower value. In outline:
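Environmental chemicals tested in qHTS format against parental HEK293 cells; 18 h treatment, 37 C; read-out ATP luminescence (CellTiter-Glo), 30 min RT development.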
For `O=C(O)/C=C\C(=O)O`, the max response was 5.88% (inactive).

Regarding `CCCCCCCCCCCCCCCC(=O)OC(C)C`, the max response is -7.13% (inactive).

Turning to `Nc1cc(-c2ccncc2)c[nH]c1=O`, the max response is -3.39% (inactive).

For `CC(C)OC(=O)c1cc(C(=O)OC(C)C)cc([N+](=O)[O-])c1`, the max response is -14.7% (inactive).

Regarding `Nc1ccc(O)c([N+](=O)[O-])c1`, the max response is -18.2% (inactive) and -13.9% (inactive).

For the molecule `CN1CCC[C@H]1c1cccnc1`, the max response is -10.2% (inactive) and -14.6% (inactive).

Consider `S=c1[nH]c2ccccc2s1`, for which the max response was 3.04% (inactive) and -5.55% (inactive).

Turning to `O=C(O)c1ccccc1Nc1cccc(C(F)(F)F)c1`, the max response is -8.76% (inactive).

As to `O=C(OCc1ccccc1)c1ccccc1`, the max response was -7.64% (inactive).

In the case of `Nc1ccc([N+](=O)[O-])cc1O`, the max response is 3.96% (inactive) and 2.89% (inactive).

In the case of `C=CCCCCCCCCC(=O)O`, the max response was -1.32% (inactive).

A short description of the next assay: qHTS assay for cell viability of the p53RE-bla HCT-116 cell line (AID 743292). Note: % is set by controls: 0 for no effect and ±100 for the full control effect; nearly all actives have a fitted effect of over 55% in size. To be noted: p53RE-bla HCT-116 viability, ATP luminescence, 16 h; series mostly up to 95 µM; activity change, negative = cytotoxicity: at the top concentration. In outline: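 HCT-116 p53RE-bla cells seeded 4,000/well; 5 h at 37 C; compound (DMSO) added; 16 h at 37 C; CellTiter-Glo added, 30 min RT; luminescence read.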
As to `O=C(O)/C=C\C(=O)O`, the “activity change, negative = cytotoxicity” value was -3.36% (inactive).

`CCCCCCCCCCCCCCCC(=O)OC(C)C`: the “activity change, negative = cytotoxicity” value is 12.6% (inactive).

As for `Nc1cc(-c2ccncc2)c[nH]c1=O`, the “activity change, negative = cytotoxicity” value was -17.2% (inactive).

For the molecule `CC(C)OC(=O)c1cc(C(=O)OC(C)C)cc([N+](=O)[O-])c1`, the “activity change, negative = cytotoxicity” value is 9.15% (inactive).

As for `Nc1ccc(O)c([N+](=O)[O-])c1`, the Potency result is “inactive”.

Turning to `CN1CCC[C@H]1c1cccnc1`, the Potency entry is “inactive”.

For `S=c1[nH]c2ccccc2s1`, the Potency result is “inactive”.

For the molecule `O=C(O)c1ccccc1Nc1cccc(C(F)(F)F)c1`, the “activity change, negative = cytotoxicity” value is -18.8% (inactive).

In the case of `O=C(OCc1ccccc1)c1ccccc1`, the “activity change, negative = cytotoxicity” value is 1.11% (inactive).

Consider `Nc1ccc([N+](=O)[O-])cc1O`, for which the “activity change, negative = cytotoxicity” value is 9.33% (inactive).

`C=CCCCCCCCCC(=O)O`: the “activity change, negative = cytotoxicity” value was 13.3% (inactive).

A further assay is described as follows: qHTS profiling of the MIPE4 collection as inhibitors of Plasmodium falciparum (3D7) proliferation (AID 743344; call rule not given here;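 note: scaled between DMSO vehicle wells and 0.29 µM artemisinin as full inhibition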). Particulars: P. falciparum 3D7 in erythrocytes, SYBR Green DNA fluorescence, 72 h; at 28.5 µM (top of the series). From the text: Plasmodium falciparum is a virulent malarial parasite that kills 1-2 million people worldwide each year. Transmitted by mosquitoes, the sporozoite form of the parasite enters the blood stream to infect hepatocytes, where they become merozoites that infect red blood cells (erythrocytes). Within erythrocytes, merozoites begin a […] cycle of growth and division, after which the parasite is released to infect new red blood cells. Gametocytes, which form within erythrocytes as well, circulate in the bloodstream and are ingested by the mosquito, thereby completing the life cycle. To profile malarial isolates for differential chemical responses and to identify inhibitors of malarial growth, an assay that measures P. falciparum growth and replication within erythrocytes was employed. This assay uses a DNA binding fluorescent dye (SYBR Green) to detect parasite DNA following cell lysis. Because mature erythrocytes lack DNA, only Plasmodium-derived DNA is detected.
The SYBR Green viability assay was adapted from a method described previously (Plouffe et al., 2008). For screening 3 ul culture medium was dispensed into 1536 well black clear bottom plates (Aurora Biotechnologies) using a Multidrop Combi (Thermo Fisher Scientific Inc.), 23 nL compounds in DMSO were added by a pin tool (Kalypsys), and 5 ul of erythrocytes infected with P. falciparum (0.3% parasitemia, 2.5% hematocrit final concentration) were added. The plates were incubated at 37 C in a humidified incubator in 5% CO2 for 72 h, and 2 ul lysis buffer (20 mM Tris HCl, 10 mM EDTA, 0.16% saponin, 1.6% triton X, 10X SYBR Green I supplied as 10,000X […] by Invitrogen) was added to each well. The plates were mixed for 25 sec with gentle shaking and incubated overnight at room temperature in the dark. The following morning, fluorescence intensity at 485(14) nm excitation and 535(25) nm emission wavelengths was measured on an EnVision (Perkin Elmer) plate reader. Plate reads were normalized relative to the control inhibitor (0.29 uM artemisinin) and vehicle (DMSO) wells present on each plate and then corrected by an algorithm using vehicle-only control plates at the beginning and end of the compound plate stack.
The molecule `COC(=O)C1=C(C)NC(C)=C(C(=O)OCC(C)C)C1c1ccccc1[N+](=O)[O-]` (stereo not drawn) displayed a parasite growth, % of DMSO control of 5.69%.

Take `C=C[C@@H]1CN2CC[C@@H]1C[C@H]2[C@H](O)c1ccnc2ccc(OC)cc12`: the parasite growth, % of DMSO control came out at 6.67%.

Take `CC[C@@H](C)[C@H]1O[C@]2(CC[C@H]1C)C[C@@H]1C[C@@H](CC=C(C)[C@@H](O[C@H]3C[C@H](OC)[C@@H](O[C@H]4C[C@H](OC)[C@@H](O)[C@H](C)O4)[C@H](C)O3)[C@@H](C)C=CC=C3CO[C@@H]4[C@H](O)C(C)=C[C@@H](C(=O)O1)[C@]34O)O2`: the parasite growth, % of DMSO control came to 35.5%.

A short description of another assay: qHTS profiling of the MIPE4 collection as inhibitors of Plasmodium falciparum (DD2) proliferation (AID 743345; call rule not given here). Particulars: P. falciparum Dd2 in erythrocytes, SYBR Green DNA, 72 h; at 28.5 µM (top of the series). Summed up:
(§1)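 Erythrocytes infected with P. falciparum (0.3% parasitemia, 2.5% hematocrit) incubated with compounds 72 h at 37 C, 5% CO2. Lysis with saponin/Triton buffer containing SYBR Green I, overnight at room temperature in the dark; DNA fluorescence (485/535 nm) normalised to 0.29 uM artemisinin and DMSO.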
Consider `COC(=O)C1=C(C)NC(C)=C(C(=O)OCC(C)C)C1c1ccccc1[N+](=O)[O-]` (stereo not drawn), for which the parasite growth remaining, % of DMSO control (lower = more inhibition) was found to be 15%.

`C=C[C@@H]1CN2CC[C@@H]1C[C@H]2[C@H](O)c1ccnc2ccc(OC)cc12` registered a parasite growth remaining, % of DMSO control (lower = more inhibition) of 9.34%.

As for `CC[C@@H](C)[C@H]1O[C@]2(CC[C@H]1C)C[C@@H]1C[C@@H](CC=C(C)[C@@H](O[C@H]3C[C@H](OC)[C@@H](O[C@H]4C[C@H](OC)[C@@H](O)[C@H](C)O4)[C@H](C)O3)[C@@H](C)C=CC=C3CO[C@@H]4[C@H](O)C(C)=C[C@@H](C(=O)O1)[C@]34O)O2`, the parasite growth remaining, % of DMSO control (lower = more inhibition) turned out to be 6.32%.

A further assay is described as follows: qHTS profiling of the MIPE4 collection as inhibitors of Plasmodium falciparum (DD2) proliferation (Rep 2) (AID 743346; call rule not given here). Particulars: P. falciparum Dd2 in erythrocytes, SYBR Green DNA, 72 h; at 28.5 µM (top of the series). In outline: as §1
Take `COC(=O)C1=C(C)NC(C)=C(C(=O)OCC(C)C)C1c1ccccc1[N+](=O)[O-]` (stereo not drawn): the parasite growth, % of control (lower = inhibition) was 8.98%.
